Holding throughout (format): functional
Assay [1] concerns the target Solute carrier family 2, facilitated glucose transporter member 1 (Homo sapiens) (UniProt P11166). Nature of the assay: ST_JUDE_LEISH: Cytotoxicity at 2uM final concentration against transgenic Leishmania Mexicana promastigotes LmGLUT1 that are glucose transport deficient and complemented with the human glucose transporter GLUT1. Activity is measured by DNA content using SYBR green in vitro.

Assay [2] deals with Hexose transporter 1 (Plasmodium falciparum) (UniProt O97467). Nature of the assay: ST_JUDE_LEISH: Cytotoxicity at 2uM final concentration against transgenic Leishmania Mexicana promastigotes LmPfHT that are glucose transport deficient and complemented with the Plasmodium falciparum hexose transporter. Activity is measured by DNA content using SYBR green in vitro.
For assay [3], the target named is Glucose transporter (Leishmania mexicana) (UniProt O61059). Nature of the assay: ST_JUDE_LEISH: Cytotoxicity at 2uM final concentration against transgenic Leishmania Mexicana promastigotes LmGT2 that are glucose transport deficient and complemented with the L. Mexicana glucose transporter 2. Activity is measured by DNA content using SYBR green in vitro.

Solute carrier family 2, facilitated glucose transporter member 1 (Homo sapiens), sequence (P11166 whole entry): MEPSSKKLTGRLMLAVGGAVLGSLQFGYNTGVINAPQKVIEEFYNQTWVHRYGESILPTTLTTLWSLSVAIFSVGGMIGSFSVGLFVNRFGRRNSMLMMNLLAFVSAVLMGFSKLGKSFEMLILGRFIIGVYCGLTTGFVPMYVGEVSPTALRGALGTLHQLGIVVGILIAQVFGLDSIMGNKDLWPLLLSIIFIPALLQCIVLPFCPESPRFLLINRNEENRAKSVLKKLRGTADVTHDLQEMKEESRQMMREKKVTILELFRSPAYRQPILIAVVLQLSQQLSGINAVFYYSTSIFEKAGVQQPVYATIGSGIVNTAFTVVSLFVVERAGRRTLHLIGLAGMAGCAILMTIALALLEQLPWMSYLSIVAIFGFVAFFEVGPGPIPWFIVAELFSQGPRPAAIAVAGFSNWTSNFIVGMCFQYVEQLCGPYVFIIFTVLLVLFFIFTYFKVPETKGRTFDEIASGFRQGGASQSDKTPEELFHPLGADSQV

As a reminder, the inhibition is the change of the read-out against control, counted positive when it falls. Consider `O=C1OC2(CN1CC1CCN(Cc3ccc(-n4ccnc4)cc3)C1)c1ccccc1-c1ccccc12` (configuration not stated), for which the inhibition was 4.6% in assay [1], 5.24% in assay [2] and 2.86% in assay [3].
In the same order, the values of `CN1CCN(c2nc(NCCc3ccc(O)cc3)nc(NCc3ccccc3-c3ccc(C(F)(F)F)cc3)n2)CC1` are 1.59%, 2.22% and 3.13%.
On the same counts, the results for `Cc1cccc2nc(-c3ccc(-c4cccc(CN5CCN(CC6CCCN(C)C6)CC5)c4)s3)[nH]c12` (configuration not stated) are 7.18%, -3.27% and 0.69%.
On the same counts, the results for `O=C(NCCCc1ccccc1)c1csc(C2CCCN(C(=O)c3ccc(O)c(-c4ccccc4)c3)C2)n1` (configuration not stated) are 2.11%, 0.46% and -4.23%.
In the case of `CNc1ccc(CNCc2cccc(-c3ccc(-c4nc5cc(C(F)(F)F)ccc5[nH]4)cc3)c2)cc1`, the values for the inhibition in assay [1], in assay [2] and in assay [3] were -1.26%, 1.48% and 1.39%, respectively.
On the same counts, the results for `O=C(Nc1cccc(-c2ccc(CN3CCC(O)CC3)cc2)c1)c1cccc(Cl)c1` are 3.01%, 3.03% and 2.17%.
In the same order, the values of `Fc1cc(Cl)ccc1Nc1ccnc(Nc2ccc3cn[nH]c3c2)n1` are 12.7%, 10.7% and 5.1%.
In the same order, the values of `O=C(Nc1ccccc1)c1ccc(-c2cc3ccncc3cc2OC2CCNCC2)s1` are -3.12%, 3.86% and -3.49%.
For the compound `O=c1cc(NCCCNCc2ccc(Cl)c(Cl)c2)[nH]c2ccc(Cl)cc12`, the inhibition in assay [1] is 0.59%; in assay [2] it was 0.59%; in assay [3] it was -9.23%.
With `FC(F)(F)c1ccc(CNC2CCN(CC3CCCCC3)CC2)cc1`, the results for the inhibition in assay [1], in assay [2] and in assay [3] were 7.89%, 7.71% and 8.5%, respectively.
`CCn1c(-c2nonc2N)nc2c(-c3cccc(NC(=O)Nc4ccc(C(F)(F)F)cc4)c3)ncc(OCCCN)c21`: the inhibition is 2.98% in assay [1], 2.48% in assay [2] and 3.54% in assay [3].
Take `O=C(NCCCCN1CCC(c2ccc3c(c2OCCN2CCCC2)CCCC3)CC1)c1ccc(-c2ccc(C(F)(F)F)cc2)cc1`: the results for the inhibition in assay [1], in assay [2] and in assay [3] were 3.42%, 5.87% and 4%, respectively.
On the same counts, the results for `Fc1ccc2[nH]c(-c3ccc(-c4ccc(CNCC5CCCO5)cc4)s3)nc2c1` (configuration not stated) are 11.9%, 9.33% and 11%.
For the compound `C[C@H](NC(=O)c1cc(-c2ccc(C(C)(C)C)cc2)no1)C(=O)O.C[C@H](NC(=O)c1conc1-c1ccc(C(C)(C)C)cc1)C(=O)O`, the figures for the inhibition in assay [1], in assay [2] and in assay [3] were -0.02%, 0.23% and 1.58%, respectively.
With `COc1ccc(CCn2c(=N)c(C(=O)NCc3ccccc3)cc3c(=O)n4cccc(C)c4nc32)cc1`, the figures for the inhibition in assay [1], in assay [2] and in assay [3] were 12.7%, 13.6% and 7.48%, respectively.
On the same counts, the results for `FC(F)(F)c1ccc2[nH]c(-c3ccc(-c4cccc(CNCc5ccccc5)c4)s3)nc2c1` are 2.04%, 0.97% and 1.82%.
Take `O=S(=O)(Nc1cccc(CCN2CCCCC2CCN2CCCC2)c1)c1cccc2ccccc12` (configuration not stated): the inhibition in assay [1] was 1.15%; in assay [2], 2.49%; in assay [3], -0.21%.
In the same order, the values of `O=C(Nc1ccc2c(c1)CCN2C1CCN(Cc2csc3ccccc23)C1)c1ccco1` (configuration not stated) are 2.05%, 2.08% and 1.45%.
As to `CC(C)(C)C(=O)Oc1ccc(CC2NCCc3cc(OC(=O)C(C)(C)C)c(OC(=O)C(C)(C)C)cc32)cc1OC(=O)C(C)(C)C` (configuration not stated), the inhibition is 8.66% in assay [1], 9.32% in assay [2] and 7.65% in assay [3].
Regarding `Cc1cc(C(=O)N[C@H]2CCN(Cc3ccc(OCCCN(C)C)cc3)C2)ccc1Br`, the results for the inhibition in assay [1], in assay [2] and in assay [3] were 0.17%, 0.95% and 1.98%, respectively.
In the same order, the values of `Fc1ccc2[nH]c(-c3cccc(-c4cccc(CNCc5cnn(-c6ccccc6)n5)c4)c3)nc2c1` are 6.56%, 8.75% and 7.46%.
In the same order, the values of `NC1CCN(Cc2cccc(-c3csc(-c4nc5ccccc5[nH]4)c3)c2)C1` (configuration not stated) are 2.21%, 1.55% and 4.6%.
For `CC(C)Sc1nc2c(c(=O)n1Cc1ccco1)C1(CCCC1)Cc1ccccc1-2`, the inhibition in assay [1] worked out at 6.99%; in assay [2], 4.28%; in assay [3], 6.08%.
`N#Cc1ccc(N2CCN(Cc3ccc(-c4ccc(-c5nc6ccccc6[nH]5)s4)cc3)CC2)nc1`: the inhibition turned out to be 6.79% in assay [1], 6.18% in assay [2] and 2.59% in assay [3].
As for `COc1cc(F)c2ncc(Cl)c([C@H](O)CN3CCC(NCc4ccc5c(n4)NC(=O)CO5)CC3)c2c1`, the figures for the inhibition in assay [1], in assay [2] and in assay [3] were -1.35%, 0.88% and 0.03%, respectively.
As for `COc1ccc(C23Oc4cc(OC)cc(OC)c4C2(O)C2(CC3c3ccccc3)SCCCS2)cc1` (configuration not stated), the inhibition in assay [1] is 0.76%; in assay [2], -0.16%; in assay [3], 1.15%.
In the same order, the values of `Cc1nc(NC2=NCN(CCCN3CCOCC3)CN2)nc2c(C)cccc12` are 8.37%, 17.2% and 11%.
Turning to `Cn1nccc1C(=O)NCCNCc1cccc(-c2csc(-c3nc4ccccc4[nH]3)c2)c1`, the results for the inhibition in assay [1], in assay [2] and in assay [3] were 9.15%, 8.22% and 7.22%, respectively.
Take `Cc1c(C(=O)NCc2ccncc2)sc2nc(-c3cccc([N+](=O)[O-])c3)cn12`: the figures for the inhibition in assay [1], in assay [2] and in assay [3] were 0.53%, -1.39% and -3.15%, respectively.
In the same order, the values of `Cc1ccccc1C(=O)NC(NC(=S)Nc1ccc([N+](=O)[O-])cc1)C(Cl)(Cl)Cl` (configuration not stated) are 0.54%, -1.37% and 0.22%.
For `Cn1cncc1CCCN(Cc1ccc(-c2ccc(C(F)(F)F)cc2)cc1)C(=O)Cn1c(CCc2cccc(F)c2F)cc(=O)c2cccnc21`, the inhibition in assay [1] amounted to 2.28%; in assay [2], 2.54%; in assay [3] it was 1.5%.
On the same counts, the results for `Nc1cccc(CNCc2cccc(-c3ccc(-c4nc5ccccc5[nH]4)cc3)c2)c1` are -1.29%, -0.89% and -0.37%.
On the same counts, the results for `Nc1nc(F)nc2nc[nH]c12` are 29.6%, 29.2% and 22%.
In the same order, the values of `O=C(NCCc1cccc(Cl)c1Cl)c1cnc(N2CCN(c3ccncc3)CC2)c(Cl)c1` are 77.2%, 81.6% and 83.9%.
Take `CC(C)(C)Oc1ccc(CC2NC3(C(=O)N(Cc4ccc(C(C)(C)C)cc4)c4ccccc43)C3C(=O)N(c4ccc(Br)cc4)C(=O)C23)cc1` (configuration not stated): the figures for the inhibition in assay [1], in assay [2] and in assay [3] were -1.37%, 3% and 0.37%, respectively.
On the same counts, the results for `COc1ccc(CON2C(=N)N=C(N)NC2(C)C)cc1OC` are -1.03%, -1.38% and -0.13%.
In the same order, the values of `CCCCNC(=O)[C@H](CC1CCCCC1)NC(=O)c1ccc(O)c(-c2ccc(OC)cc2)c1` are 2.45%, 2.88% and 4.23%.
Take `CNCCNCc1cccc(-c2cccc(-c3nc4cccc(C)c4[nH]3)c2)c1`: the inhibition in assay [1] was found to be 0.8%; in assay [2] it was 2.47%; in assay [3], 0.35%.
Turning to `Cc1cc(-c2ccc(CN3Cc4ccccc4C3)cc2)ccc1S(=O)(=O)NCCN1CCCC1`, the inhibition in assay [1] is 40.3%; in assay [2], 17.2%; in assay [3] it was 11%.
In the same order, the values of `CC(=O)c1ccc2nc[nH]c(=O)c2c1` are 99.2%, 96.3% and 91.6%.
On the same counts, the results for `Cn1nc(-c2cccc(CNCCc3cccs3)c2)c2cnc(NC3CCCC3)nc21` are 5.58%, 5.16% and 5.1%.
On to `COc1ccc2nccc(N3CCCN(CCNCc4ccc5c(n4)NC(=O)CS5)CC3)c2n1`, for which the figures for the inhibition in assay [1], in assay [2] and in assay [3] were -4.21%, -0.98% and 3.94%, respectively.
For `O=[N+]([O-])c1ccc(C=NNc2nc3ccccc3[nH]2)cc1`, the inhibition in assay [1] was -0.91%; in assay [2] it was 0.53%; in assay [3], -0.44%.
Consider `Cn1cnc2c(Nc3ccncc3)nc(-c3ccc(OC(F)(F)F)cc3)nc21`, for which the inhibition stood at 2.51% in assay [1], 1.84% in assay [2] and 2.19% in assay [3].
As to `CN1CCc2cc(Br)c(O)cc2C1Cc1ccccc1Cl` (configuration not stated), the inhibition in assay [1] was -1.43%; in assay [2] it was -1.61%; in assay [3], -2.87%.
With `O=C(C=Cc1ccc(Cl)c(Cl)c1)NCCCCCN1CCCC(CCCNS(=O)(=O)c2cccc(C(F)(F)F)c2)C1` (configuration not stated), the inhibition in assay [1] is 0.93%; in assay [2], -0.07%; in assay [3], 2.4%.
In the same order, the values of `Cc1cc(C(=O)CN2C(=O)NC3(CCOc4ccccc43)C2=O)c(C)n1Cc1ccco1` (configuration not stated) are 5.85%, 4.77% and 3.86%.
Consider `Cc1ccc(-c2nc(NC(=O)Nc3ccc(C(F)(F)F)cc3)sc2C)cc1Cl`, for which the inhibition in assay [1] came to 5.17%; in assay [2], 1.68%; in assay [3] it was 1.54%.
Turning to `COc1cccc(OC2CCN(C(=O)c3ccc(-c4ccc(N5CCCC5=O)cc4C)cc3)CC2)c1`, the inhibition in assay [1] is 1.4%; in assay [2], 0.88%; in assay [3] it was 3.06%.
